Inconclusive results are not listed. A call without a number means that no potency is given here. The source made the active and inactive calls. Unless noted, the call rests on the fitted dose curve; in most records, active means well fitted activation curve with a large enough effect; inconclusive means small, poorly fitted or top-dose-only effect; inactive means no such curve, though single readings can be large or run the other way.
Tests used:
[1] = target: Mitogen-activated protein kinase 10 (Mus musculus) (UniProt Q61831); assay: JNK3 AlphaScreen Assay (AID 530; active means well fitted curve in either direction with a large enough effect, not every such curve was filed as active;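 further: kinase came from lysate of stimulated human HepG2 cells; signal reports phosphorylation of biotinylated GST-cJun 1-79 at Ser73 with 10 µM ATP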); settings: JNK3 lysate, c-Jun phosphorylation; series mostly up to 57.1 µM
In short: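 HepG2 lysate (IL-1b/TNFa pre-activated) + biotin-GST-cJun 1-79 + anti-pSer73 cJun; cpd titration, 15 min RT; ATP 10 uM start; Tris pH 7.6, MgCl2, DTT, vanadate; beads in EDTA buffer; AlphaScreen.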

[2] = target: Cytochrome P450 3A4 (Homo sapiens) (UniProt P08684); assay: qHTS Assay for Activators of Cytochrome P450 3A4 (AID 885); settings: recombinant CYP3A4, Luciferin-PPXE luminescence, 60 min; series mostly up to 57.1 µM; further: nearly all actives have a fitted effect of over 65% in size
In short: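 Activators are scored by enhanced luminescence from CYP3A4 conversion of luciferin-PPXE (25uM, equal to KM) to luciferin, after 60 min at RT with an NADPH-regenerating system.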

Chain of Cytochrome P450 3A4 (Homo sapiens) (P08684 whole entry, looked up): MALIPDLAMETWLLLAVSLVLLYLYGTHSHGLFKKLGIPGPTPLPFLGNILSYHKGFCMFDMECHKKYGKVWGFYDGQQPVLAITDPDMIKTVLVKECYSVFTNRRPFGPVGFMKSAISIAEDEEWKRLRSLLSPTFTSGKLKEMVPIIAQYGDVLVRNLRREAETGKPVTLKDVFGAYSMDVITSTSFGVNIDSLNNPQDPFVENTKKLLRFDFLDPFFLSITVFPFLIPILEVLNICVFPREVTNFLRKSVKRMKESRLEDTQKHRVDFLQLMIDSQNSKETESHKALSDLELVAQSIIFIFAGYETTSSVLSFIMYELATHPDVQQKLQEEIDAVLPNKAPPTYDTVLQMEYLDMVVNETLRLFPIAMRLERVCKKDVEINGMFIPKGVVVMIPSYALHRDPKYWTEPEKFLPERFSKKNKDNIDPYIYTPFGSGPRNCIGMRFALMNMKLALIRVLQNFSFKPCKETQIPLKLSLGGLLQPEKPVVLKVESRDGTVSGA

Structure (SMILES): COC(=O)[C@@H]1C[C@@]1(C)[C@@H](NC(=O)OCc1ccccc1)c1ccccc1
- outcome [1]: inactive
- Potency [2]: inactive

Structure (SMILES): C=C(N(C)C)[C@]1(C)C[C@H]1[C@H](NC(=O)CNC(=O)OCc1ccccc1)c1ccccc1
- outcome [1]: inactive
- Potency [2]: inactive

Structure (SMILES): COC(=O)C1(C)C=CC2(CCCCC2)N1C(C)=O (stereo not drawn)
- outcome [1]: inactive
- Potency [2]: inactive

Structure (SMILES): COc1ccc(CNC(=O)C(C)Cc2ccccc2)cc1O (stereo not drawn)
- outcome [1]: inactive
- Potency [2]: inactive

Structure (SMILES): C[C@]1(C(=O)NCC2CC2)C=C[C@@H](Cc2ccccc2)N1C(=O)c1ccccc1
- outcome [1]: inactive
- Potency [2]: inactive

Structure (SMILES): COC(=O)c1ccc(C(/C=C/[C@@H](C)C(=O)NCCN2CCCC2)NC(=O)OCc2ccccc2)cc1 (stereo partly drawn)
- outcome [1]: inactive
- Potency [2]: inactive

Structure (SMILES): CC(=O)N1C2(C=CC1(C)C(=O)NCc1ccccn1)CCCCC2 (stereo not drawn)
- outcome [1]: inactive
- Potency [2]: inactive

Structure (SMILES): COC(=O)c1ccc(C(NC(=O)OCc2ccccc2)/C(=C/[C@@H](C)C(=O)NCC2CC2)c2cccnc2)cc1 (stereo partly drawn)
- outcome [1]: inactive
- Potency [2]: inactive

Structure (SMILES): Cc1nn(-c2ccccc2)nc1CNC(=O)C(C)Cc1ccccc1 (stereo not drawn)
- outcome [1]: inactive
- Potency [2]: inactive

Structure (SMILES): COC(=O)CNC(=O)C1(C)C=CC2(CCCCC2)N1C(=O)OC (stereo not drawn)
- outcome [1]: inactive
- Potency [2]: inactive

Structure (SMILES): CC1(C(=O)NCC2CC2)C=CC2(CCCCC2)N1C(=O)c1ccccc1 (stereo not drawn)
- outcome [1]: inactive
- Potency [2]: inactive

Structure (SMILES): COC(=O)CNC(=O)[C@@]1(C)C=C[C@@H](Cc2ccccc2)N1C(C)=O
- outcome [1]: inactive
- Potency [2]: inactive

Structure (SMILES): COC(=O)c1ccc(C(NC(=O)OCc2ccccc2)/C(F)=C/[C@@H](C)C(=O)NCCc2c[nH]c3ccc(OC)cc23)cc1 (stereo partly drawn)
- outcome [1]: inactive
- Potency [2]: inactive

Structure (SMILES): CC(=O)N1[C@H](C)C=C[C@]1(Cc1ccccc1)C(=O)O
- outcome [1]: inactive
- Potency [2]: inactive

Structure (SMILES): COC(=O)N1[C@H](C)C=C[C@]1(Cc1ccccc1)C(=O)NCCCNc1ncc(C(F)(F)F)cc1Cl
- outcome [1]: inactive
- Potency [2]: inactive

Structure (SMILES): COCCNC(=O)[C@H](C)/C=C(\c1cccnc1)C(NC(=O)OCc1ccccc1)c1ccc(C(=O)OC)cc1 (stereo partly drawn)
- outcome [1]: inactive
- Potency [2]: inactive

Structure (SMILES): CCCCCCN(C(=O)CCCCCN1C(=O)NC(C2CC2)C(C(=O)OCc2ccccc2)=C1C)C(C(=O)NCCCC)c1ccc(OCC(=O)OC)c(C(=O)OC)c1 (stereo not drawn)
- outcome [1]: inactive
- Potency [2]: inactive

Structure (SMILES): CC(=O)N1[C@H](C)C=C[C@]1(Cc1ccccc1)C(=O)NCc1cc(F)cc(C(F)(F)F)c1
- outcome [1]: inactive
- Potency [2]: inactive

Structure (SMILES): COC(=O)c1ccc(C(NC(=O)OCc2ccccc2)/C(I)=C/[C@@H](C)C(=O)NCC2CC2)cc1 (stereo partly drawn)
- outcome [1]: inactive
- Potency [2]: inactive

Structure (SMILES): COC(=O)N1CC=CC1(C)C(=O)NCc1cc(F)cc(C(F)(F)F)c1 (stereo not drawn)
- outcome [1]: inactive
- Potency [2]: inactive

Structure (SMILES): COC(=O)c1ccc(C(NC(=O)OCc2ccccc2)/C(=C/[C@@H](C)C(=O)NCc2ccc(S(C)(=O)=O)cc2)c2cccnc2)cc1 (stereo partly drawn)
- outcome [1]: inactive
- Potency [2]: inactive

Structure (SMILES): CC(C)CC1(C(=O)NCc2ccccn2)C=CCN1C(=O)c1ccccc1 (stereo not drawn)
- outcome [1]: inactive
- Potency [2]: inactive

Structure (SMILES): CCCCCCN(C(=O)CCCCCN1C(=O)NC(c2ccc(-c3ccccc3)cc2)C(C(=O)OCc2ccccc2)=C1C)C(C(=O)NCCCC)c1ccc(OCC(=O)O)c(C(=O)O)c1 (stereo not drawn)
- outcome [1]: inactive
- Potency [2]: inactive

Structure (SMILES): COC(=O)CNC(=O)C1(CC(C)C)C=CCN1C(=O)c1ccccc1 (stereo not drawn)
- outcome [1]: inactive
- Potency [2]: inactive

Structure (SMILES): COC(=O)C1(C)C=CC2(CCCCC2)N1C(=O)c1ccccc1 (stereo not drawn)
- outcome [1]: inactive
- Potency [2]: inactive

Structure (SMILES): COCCNC(=O)[C@@]1(Cc2ccccc2)C=C[C@@H](C)N1C(C)=O
- outcome [1]: inactive
- Potency [2]: inactive

Structure (SMILES): CC1=C(C(=O)OCc2ccccc2)C(c2ccc(C(F)(F)F)cc2)NC(=O)N1CCCCCC(=O)O (stereo not drawn)
- outcome [1]: inactive
- Potency [2]: inactive

Structure (SMILES): CCCCCCN(C(=O)CCCCCN1C(=O)NC(c2ccc(-c3ccccc3)cc2)C(C(=O)OCc2ccccc2)=C1C)C(C(=O)NCCCC)c1ccccc1 (stereo not drawn)
- outcome [1]: inactive
- Potency [2]: inactive

Structure (SMILES): CC(=O)N1CC=CC1(C)C(=O)O (stereo not drawn)
- outcome [1]: inactive
- Potency [2]: inactive

Structure (SMILES): CNC(=O)C1(C)C=CC2(CCCCC2)N1C(C)=O (stereo not drawn)
- outcome [1]: inactive
- Potency [2]: inactive

Structure (SMILES): CCCCCCN(C(=O)CCCCCN1C(=O)NC(c2ccc(-c3ccccc3)cc2)C(C(=O)OCc2ccccc2)=C1C)C(C(=O)NCCCC)c1ccccn1 (stereo not drawn)
- outcome [1]: inactive
- Potency [2]: inactive

Structure (SMILES): CCCCCCN(C(=O)CCCCCN1C(=O)NC(c2ccc(-c3ccccc3)cc2)C(C(=O)OCc2ccccc2)=C1C)C(C(=O)NCCCC)c1cccc(C(=O)OC)c1 (stereo not drawn)
- outcome [1]: inactive
- Potency [2]: inactive

Structure (SMILES): COC(=O)CNC(=O)C1(CC(C)C)C=CCN1C(C)=O (stereo not drawn)
- outcome [1]: inactive
- Potency [2]: inactive

Structure (SMILES): CCCCNC(=O)C(c1ccc(OCC(=O)OC)c(C(=O)OC)c1)N(CCOC)C(=O)CCCCCN1C(=O)NC(c2ccc(-c3ccccc3)cc2)C(C(=O)OCc2ccccc2)=C1C (stereo not drawn)
- outcome [1]: inactive
- Potency [2]: inactive

Source: PubChem BioAssay (NCATS)
